Bioassay records deposited in PubChem BioAssay by National Center for Advancing Translational Sciences (NCATS).
Most compounds without a hit are left out; they make up all but 2.8% or so of the library.
WRN inhibitor = qHTS for Inhibitors of WRN Helicase | Potency, µM (doses to about 114 µM), for the others: at the top dose activity change, negative = inhibition, hits mostly inhibitors | WRN helicase unwinding, fluorescent forked duplex, kinetic | Bifunctional 3'-5' exonuclease/ATP-dependent helicase WRN (Homo sapiens), Q14191 | hit rate 0.46% among 360,000; note: potency is the fitted concentration of half-maximal effect; % is set by controls: 0 for no effect and ±100 for the full control effect; nearly all actives have a fitted effect of over 55% in size
Target sequence (Q14191 whole entry, looked up): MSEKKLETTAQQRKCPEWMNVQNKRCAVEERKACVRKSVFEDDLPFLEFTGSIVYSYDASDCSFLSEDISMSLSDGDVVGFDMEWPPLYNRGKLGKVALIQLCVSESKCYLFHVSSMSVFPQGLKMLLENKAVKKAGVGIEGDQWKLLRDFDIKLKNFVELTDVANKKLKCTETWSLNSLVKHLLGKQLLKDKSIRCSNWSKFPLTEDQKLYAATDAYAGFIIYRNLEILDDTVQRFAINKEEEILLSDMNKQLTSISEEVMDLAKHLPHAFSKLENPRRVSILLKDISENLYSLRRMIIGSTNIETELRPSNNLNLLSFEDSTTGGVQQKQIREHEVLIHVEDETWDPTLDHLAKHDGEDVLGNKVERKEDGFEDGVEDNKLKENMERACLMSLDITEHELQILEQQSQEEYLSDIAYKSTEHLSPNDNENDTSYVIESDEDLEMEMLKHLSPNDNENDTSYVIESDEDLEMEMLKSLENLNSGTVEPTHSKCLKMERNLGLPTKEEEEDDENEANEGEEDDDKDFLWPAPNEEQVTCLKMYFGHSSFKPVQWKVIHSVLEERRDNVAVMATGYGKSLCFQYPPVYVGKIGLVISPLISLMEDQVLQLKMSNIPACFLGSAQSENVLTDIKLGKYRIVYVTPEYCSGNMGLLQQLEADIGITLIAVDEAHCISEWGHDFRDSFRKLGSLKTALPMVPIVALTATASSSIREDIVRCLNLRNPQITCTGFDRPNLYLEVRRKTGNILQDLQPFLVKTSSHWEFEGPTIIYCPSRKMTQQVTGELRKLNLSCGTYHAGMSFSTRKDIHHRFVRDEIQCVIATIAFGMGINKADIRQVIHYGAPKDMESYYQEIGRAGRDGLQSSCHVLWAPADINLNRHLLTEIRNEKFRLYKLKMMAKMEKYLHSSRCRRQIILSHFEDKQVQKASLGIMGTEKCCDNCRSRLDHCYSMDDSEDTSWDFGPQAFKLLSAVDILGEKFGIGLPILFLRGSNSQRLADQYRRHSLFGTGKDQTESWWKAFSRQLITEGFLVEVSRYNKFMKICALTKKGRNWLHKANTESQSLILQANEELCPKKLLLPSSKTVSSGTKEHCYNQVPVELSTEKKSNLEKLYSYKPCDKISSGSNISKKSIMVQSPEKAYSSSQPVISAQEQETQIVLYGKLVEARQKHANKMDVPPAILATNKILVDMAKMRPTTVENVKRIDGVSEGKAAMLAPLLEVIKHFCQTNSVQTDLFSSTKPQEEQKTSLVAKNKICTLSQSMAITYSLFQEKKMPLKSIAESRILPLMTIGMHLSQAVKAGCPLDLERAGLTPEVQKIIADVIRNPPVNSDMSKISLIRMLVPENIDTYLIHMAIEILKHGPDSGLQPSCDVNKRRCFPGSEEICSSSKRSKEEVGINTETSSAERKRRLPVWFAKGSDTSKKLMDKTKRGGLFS
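Primary qHTS, 1536-well format. 20 nM WRN + compound, 15 min RT; start with 100 nM forked fluorophore/quencher duplex, 2 mM ATP (final); kinetic read ex 525/em 598 nm.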
POLI inh = qHTS for Inhibitors of Polymerase Iota; AID 588590, 2011; Pol iota fluorescent replication assay, 10 min; hit rate 1% among 390,000; Potency, µM (titrated, usually from 115 µM), inactives show at the highest dose activity, negative = inhibition, usual class: inhibitors; DNA polymerase iota (Homo sapiens), Q9UNA4; note: potency is the fitted concentration of half-maximal effect
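Pol iota at 10 nM preincubated 15 min with compounds at room temperature; reaction started with fluorescent substrate, 50 nM final. Fluorescence read kinetically at 0 and 10 min; buffer-only wells as negative control.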
Pol eta inh-1 = qHTS for Inhibitors of Polymerase Eta. hit rate 1.2% among 390,000. recombinant Pol eta, fluorescent DNA replication assay. Potency, µM (series often up to 114 µM), for the others: at the highest dose activity change, negative = inhibition, usual class: inhibitors. DNA polymerase eta (Homo sapiens), Q9Y253. AID 588591, 2011; note: potency is the fitted concentration of half-maximal effect; % is set by controls: 0 for no effect and ±100 for the full control effect
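Pol eta at 10 nM preincubated with compounds 15 min at room temperature; reaction started with fluorescent substrate (50 nM final) and read kinetically at 0 and 10 min.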
Pol kappa inh-1 = qHTS for Inhibitors of Polymerase Kappa | DNA polymerase kappa (Homo sapiens), Q9UBT6 | purified Pol kappa, fluorescent DNA synthesis assay, 10 min | Potency, µM (series often up to 107 µM), without a hit: at the top dose activity, negative = inhibition, usual class: inhibitors | hit rate 0.53% among 400,000 | AID 588579, 2011; note: potency is the fitted concentration of half-maximal effect; % is set by controls: 0 for no effect and ±100 for the full control effect
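10 nM Pol kappa preincubated 15 min at room temperature with compounds, then reaction started with substrate at 50 nM final. Fluorescence read kinetically at 0 and 10 min; buffer-only wells served as negative control.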
PI5P4K alpha inh = qHTS for Inhibitors of phosphatidylinositol 5-phosphate 4-kinase (PI5P4K). max response, %. hit rate 1.2% among 330,000. Phosphatidylinositol 5-phosphate 4-kinase type-2 alpha (Homo sapiens), P48426. PI5P4Kalpha enzyme, ADP-Glo luminescence, 60 min; stronger effect = lower value. AID 652105, 2013; active = max response of -50% or lower; inconclusive = between -30% and -50%; inactive = -30% or higher; note: value at the top dose of about 77 µM; % is set by controls: 0 for no effect and ±100 for the full control effect
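Single end-point luminescence (ADP-Glo) quantified ADP from PI5P4Kalpha turnover; ATP 5 microM final, 1 h at RT, 0.1% CHAPS and 0.28 mM EGTA in HEPES pH 7.4.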
Pol beta inh = qHTS Assay for Inhibitors of DNA Polymerase Beta. P06746. Pol beta primer extension/strand displacement, fluorescence kinetic. hit rate 1.3% among 340,000. Potency, µM (doses to about 114 µM), for inactives: top-dose activity change, negative = inhibition, actives largely listed as inhibitors; note: potency is the fitted concentration of half-maximal effect; % is set by controls: 0 for no effect and ±100 for the full control effect
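10 nM enzyme + cpd, 15 min RT; start with substrate 50 nM final; read 0 min and after 10 min RT. Corrected, normalized data; 4-parameter Hill curve fit.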
GALK confirm = Confirmation Assay for Inhibitors of Human Galactokinase (GALK) | shares compounds with Pol eta inh-1 | purified GALK, Kinase-Glo ATP depletion luminescence | Potency, µM (top dose mostly 115 µM), inactives show at the highest dose activity, negative = inhibition, most hits filed as inhibitors | hit rate 70% among 150
GALK redox cs = Confirmatory Assay for Inhibitors of Human Galactokinase (GALK): Phenol-HRP redox assay counterscreen; shares compounds with Pol eta inh-1; Phenol red-HRP H2O2 redox cycling, absorbance 600 nm; Potency, µM (titrated, usually from 115 µM), for the others: at the highest dose activity change, negative = H2O2 signal, actives largely listed as inhibitors; hit rate 40% among 150; AID 2035, 2009
HEK293 viability = Secondary Assay for Inhibitors of Human Galactokinase (GALK): HEK-293 Cell Viability Assay; shares compounds with Pol eta inh-1; HEK-293 viability, ATP luminescence (CellTiter-Glo), 24/48 h; Potency, µM (top dose mostly 46.1 µM), for the others: top-dose activity change, negative = cytotoxicity, hits mostly inhibitors; hit rate 10% among 170; note: potency is the fitted concentration of half-maximal effect; % is set by controls: 0 for no effect and ±100 for the full control effect
Pol kappa inh-2 = qHTS for Inhibitors of Polymerase Kappa: Confirmatory Assay for Cherry-picked Compounds; Potency, µM, actives largely listed as inhibitors; hit rate 76% among 920; AID 720501, 2013; shares compounds with Pol eta inh-1; purified Pol-kappa, fluorescent strand-displacement substrate; note: potency is the fitted concentration of half-maximal effect
Pol eta inh-2 = qHTS for Inhibitors of Polymerase Eta: Confirmatory Assay for Cherry-picked Compounds; shares compounds with Pol eta inh-1; Pol eta primer extension, TAMRA/BHQ fluorescence, 10 min; Potency, µM, most hits filed as inhibitors; hit rate 64% among 2,600; note: potency is the fitted concentration of half-maximal effect
The depositor's hits bear a star; [ ] = remark or other dose. Unless noted, calls come from the whole dose curve; as a rule, active = well fitted curve in the direction sought with a large enough effect; inconclusive = small, poorly fitted or top-dose-only effect, or another doubt; inactive = no such curve, though single readings can be large; an effect the other way counts as inactive or inconclusive.

O=C1NC(=O)N(c2ccccc2)C(=O)/C1=C/C=C/c1ccco1 was read as WRN inhibitor inconclusive, POLI inh inconclusive, Pol eta inh-1 12.6µM*, Pol kappa inh-1 39.8µM*, PI5P4K alpha inh inconclusive, Pol beta inh inconclusive and Pol eta inh-2 37.9*.
For CC1CCCC(C)N1C(=O)CSc1nc2c(c(=O)n(C)c(=O)n2C)n1C (stereo not given) the results were WRN inhibitor -21.3%, POLI inh 47.6%, Pol eta inh-1 -13.0%, Pol kappa inh-1 12.5%, PI5P4K alpha inh 1.6 and Pol beta inh 1.0%.
Cc1ccc(CS(=O)(=O)Cc2ccc(C(=O)N3CCC4(CC3)OCCO4)o2)cc1 was read as WRN inhibitor -3.4%, POLI inh -20.2%, Pol eta inh-1 -10.8%, Pol kappa inh-1 -1.5% and Pol beta inh 31.3%.
Cc1cccc(N2C(=O)NC(=O)/C(=C\c3cccn3-c3ccc(Cl)cc3)C2=O)c1 was read as WRN inhibitor inconclusive, POLI inh 22.4µM*, Pol eta inh-1 11.2µM*, Pol kappa inh-1 79.4µM*, PI5P4K alpha inh -51.9*, Pol beta inh 22.4µM* and Pol eta inh-2 60.1*.
`CCn1nc(-c2ccccc2)nc2c(=O)n(C)c(=O)nc1-2` gave WRN inhibitor -18.3%, POLI inh -103.3%, Pol eta inh-1 0.794µM*, Pol kappa inh-1 -8.1%, PI5P4K alpha inh -8.2, Pol beta inh inconclusive, GALK confirm 0.595µM*, GALK redox cs 0.668µM* and HEK293 viability inconclusive.
For O=C(CCCN1CCC2(CC1)C(=O)N(Cc1cccc(F)c1)CN2c1ccccc1)c1ccc(F)cc1 the results were Pol kappa inh-1 -0.9%[19.4 µM].
For O=C1NC(=O)N(Cc2ccccc2)C(=O)/C1=C\C=C\c1ccco1 the results were WRN inhibitor 50.1µM*, POLI inh 15.8µM*, Pol eta inh-1 17.8µM*, Pol kappa inh-1 35.5µM*, PI5P4K alpha inh -62.4*, Pol beta inh 20µM* and Pol eta inh-2 75.7*.
`CCc1ccc(N2C(=O)NC(=O)/C(=C\c3cccn3CCOc3ccc(C(C)C)cc3)C2=O)cc1` gave WRN inhibitor 2.1%, POLI inh inconclusive, Pol eta inh-1 -20.1%, Pol kappa inh-1 5.2%, PI5P4K alpha inh -23.3 and Pol beta inh 0.3%.
Screening Cc1ccc(N2C(=O)NC(=O)/C(=C\C=C\c3ccco3)C2=O)cc1C returned WRN inhibitor 15.8µM*, POLI inh 10µM*, Pol eta inh-1 22.4µM*, Pol kappa inh-1 25.1µM*, PI5P4K alpha inh inconclusive, Pol beta inh 39.8µM* and Pol eta inh-2 60.1*.
For Cc1ccc(S(=O)(=O)Cc2ccc(C(=O)N3CCC4(CC3)OCCO4)o2)cc1 the results were WRN inhibitor inconclusive, POLI inh inconclusive, Pol eta inh-1 12.6µM*, Pol kappa inh-1 inconclusive, PI5P4K alpha inh -5.3, Pol beta inh 10µM* and Pol eta inh-2 inconclusive.
NC1=N[C@H](O)[C@H]2C3O[C@]4(O)O[C@H](C(O)[C@@]2(N1)[C@@H]4O)C3(O)CO (stereo not given in full) was read as Pol kappa inh-1 -11.8%[60.1 µM].
O=c1cc(-c2ccc(O)c(O)c2)oc2c(C3O[C@H](CO)[C@@H](O)[C@H](O)[C@H]3O)c(O)cc(O)c12 (stereo not given in full) was read as WRN inhibitor -5.6%, POLI inh 28.2µM*, Pol eta inh-1 inconclusive, Pol kappa inh-1 20µM*, PI5P4K alpha inh -22.6, Pol beta inh 20µM*, Pol kappa inh-2 18.9* and Pol eta inh-2 inconclusive.
For CC(=O)CC(c1ccc(O)cc1)c1c(O)c2ccccc2oc1=O (stereo not given) the results were Pol kappa inh-1 9.8%[60.1 µM].
Screening COc1cc(O)c(C(=O)O)c(-c2cc(O)c(O)cc2C)c1 returned WRN inhibitor -9.1%, POLI inh inconclusive, Pol eta inh-1 10µM*, Pol kappa inh-1 inconclusive, PI5P4K alpha inh -22.7, Pol beta inh 20µM* and Pol eta inh-2 inconclusive.
Screening CCCN1CCCC2Cc3nc(N)ncc3CC21 (stereo not given) returned Pol kappa inh-1 0.0%[19.4 µM].
C[C@@H]1O[C@@H](O[C@@H]2C=C3CC[C@@H]4[C@@H](CC[C@]5(C)[C@H](c6ccc(=O)oc6)CC[C@@]45O)[C@@]3(C)CC2)[C@H](O)[C@H](O)[C@H]1O was read as POLI inh -8.6% and Pol kappa inh-1 -4.5%.
